# Source: PubChem BioAssay (NCATS)
# Inconclusive results are not listed. A call without a number means that no potency is given here. Values without a mark were called inactive. Calls of active or inactive are those of the source. Calls come from the whole dose curve; as a rule, active = well fitted inhibition curve with a large enough effect; inconclusive = small, poorly fitted or top-dose-only effect; inactive = flat fitted curve, though single readings scatter.
# Experiments:
# JCK = assay: qHTS profiling for inhibitors of Plasmodium falciparum proliferation (AID 504749); details: P. falciparum in erythrocytes, SYBR Green DNA, 72 h; series mostly up to 28.7 µM
# How it was run: (§1)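 Parasite proliferation within erythrocytes, 72 h exposure. Endpoint: SYBR Green I fluorescence after overnight lysis at room temperature. Controls: 0.29 uM artemisinin, DMSO.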
# P93_24 = assay: as above; details: P. falciparum in erythrocytes, SYBR Green DNA, 72 h; series mostly up to 28.7 µM
# How it was run: as §1
# PC15 = assay: as above; details: P. falciparum in erythrocytes, SYBR Green DNA, 72 h; series mostly up to 28.7 µM
# How it was run: as §1
# PC49 = assay: as above; details: P. falciparum in erythrocytes, SYBR Green DNA, 72 h; series mostly up to 28.7 µM
# How it was run: as §1
# TAB109 = assay: as above; details: P. falciparum in erythrocytes, SYBR Green DNA, 72 h; series mostly up to 28.7 µM
# How it was run: as §1
# CRL-7250 = normal cell line; assay: Cytotoxic Profiling of Annotated Libraries Using Quantitative High-Throughput Screening (AID 1296008); details: Five cell lines viability, CellTiter-Glo ATP luminescence, 48-72 h; max response: active compounds read low
# How it was run: (§2)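 Compounds were pin-transferred onto cells and incubated 48 or 72 hr at 37 degree Celsius, 95% humidity. CellTiter-Glo was added, plates sat 10 min at room temperature, then ATP-coupled luminescence was imaged as the viability read-out.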
# KB-3-1 = assay: as above; details: Five cell lines viability, CellTiter-Glo ATP luminescence, 48-72 h; max response: active compounds read low
# How it was run: as §2
# GB4 = assay: qHTS profiling for inhibitors of Plasmodium falciparum proliferation (AID 504749); details: P. falciparum in erythrocytes, SYBR Green DNA, 72 h; series mostly up to 28.7 µM
# How it was run: as §1
# HB3 = assay: as above; details: P. falciparum in erythrocytes, SYBR Green DNA, 72 h; series mostly up to 28.7 µM
# How it was run: as §1
# ICS = assay: as above; details: P. falciparum in erythrocytes, SYBR Green DNA, 72 h; series mostly up to 28.7 µM
# How it was run: as §1
# N140 = assay: as above; details: P. falciparum in erythrocytes, SYBR Green DNA, 72 h; series mostly up to 28.7 µM
# How it was run: as §1
# P94_40 = assay: as above; details: P. falciparum in erythrocytes, SYBR Green DNA, 72 h; series mostly up to 28.7 µM
# How it was run: as §1
# PAD = assay: as above; details: P. falciparum in erythrocytes, SYBR Green DNA, 72 h; series mostly up to 28.7 µM
# How it was run: as §1
# PC26 = assay: as above; details: P. falciparum in erythrocytes, SYBR Green DNA, 72 h; series mostly up to 28.7 µM
# How it was run: as §1
# SC27B = assay: as above; details: P. falciparum in erythrocytes, SYBR Green DNA, 72 h; series mostly up to 28.7 µM
# How it was run: as §1
# TAB113 = assay: as above; details: P. falciparum in erythrocytes, SYBR Green DNA, 72 h; series mostly up to 28.7 µM
# How it was run: as §1
# TAB165 = assay: as above; details: P. falciparum in erythrocytes, SYBR Green DNA, 72 h; series mostly up to 28.7 µM
# How it was run: as §1
# W2 = assay: as above; details: P. falciparum in erythrocytes, SYBR Green DNA, 72 h; series mostly up to 28.7 µM
# How it was run: as §1
# HaCat = assay: Cytotoxic Profiling of Annotated Libraries Using Quantitative High-Throughput Screening (AID 1296008); details: Five cell lines viability, CellTiter-Glo ATP luminescence, 48-72 h; max response: active compounds read low
# How it was run: as §2
# Note: nearly all actives have a fitted effect of over 60% in size.
# Potency is the fitted concentration of half-maximal effect.
smiles,measurement,setting,value
CC(C)=CCC1C(=O)N(c2ccccc2)N(c2ccccc2)C1=O,Potency,JCK,inactive
same,Potency,P93_24,inactive
same,Potency,PC15,inactive
same,Potency,PC49,inactive
same,Potency,TAB109,inactive
same,max response,CRL-7250,-25.1%
same,max response,KB-3-1,-9.06%
C[N+]1(CCCCC[N+]2(C)CCCC2)CCCC1,Potency,GB4,inactive
same,Potency,HB3,inactive
same,Potency,ICS,inactive
same,Potency,JCK,inactive
same,Potency,N140,inactive
same,Potency,P93_24,inactive
same,Potency,P94_40,inactive
same,Potency,PAD,inactive
same,Potency,PC15,inactive
same,Potency,PC26,inactive
same,Potency,PC49,inactive
same,Potency,SC27B,inactive
same,Potency,TAB109,inactive
same,Potency,TAB113,inactive
same,Potency,TAB165,inactive
same,Potency,W2,inactive
same,max response,KB-3-1,15%
CC(C)(C)CC(C)(C)c1ccc(O)c(Cc2ccc(Cl)cc2Cl)c1,Potency,GB4,0.849 µM (active)
same,Potency,HB3,2 µM (active)
same,Potency,ICS,0.316 µM (active)
same,Potency,JCK,3.16 µM (active)
same,Potency,N140,0.794 µM (active)
same,Potency,P93_24,1.26 µM (active)
same,Potency,P94_40,1 µM (active)
same,Potency,PAD,1 µM (active)
same,Potency,PC15,2.24 µM (active)
same,Potency,PC26,1.51 µM (active)
same,Potency,PC49,1.78 µM (active)
same,Potency,SC27B,1.26 µM (active)
same,Potency,TAB109,2 µM (active)
same,Potency,TAB113,1.12 µM (active)
same,Potency,TAB165,0.794 µM (active)
same,Potency,W2,0.426 µM (active)
same,max response,KB-3-1,-6.63%
CCCCN1CCCC1C(=O)Nc1c(C)cc(C)cc1C (stereo not drawn),Potency,GB4,inactive
same,Potency,HB3,inactive
same,Potency,JCK,inactive
same,Potency,N140,inactive
same,Potency,P93_24,inactive
same,Potency,P94_40,inactive
same,Potency,PAD,inactive
same,Potency,PC15,inactive
same,Potency,PC26,inactive
same,Potency,PC49,inactive
same,Potency,SC27B,inactive
same,Potency,TAB109,inactive
same,Potency,TAB113,inactive
same,Potency,TAB165,inactive
same,max response,KB-3-1,-0.66%
CN1CCN(CCCN2c3ccccc3Sc3ccc(S(=O)(=O)N(C)C)cc32)CC1,Potency,ICS,1.41 µM (active)
same,Potency,P93_24,3.16 µM (active)
same,Potency,P94_40,3.16 µM (active)
same,Potency,PAD,3.98 µM (active)
same,Potency,TAB165,3.98 µM (active)
same,Potency,W2,2.03 µM (active)
same,outcome,HaCat,inactive
same,max response,KB-3-1,-2.22%
NC(CO)(CO)CO,Potency,GB4,inactive
same,Potency,HB3,inactive
same,Potency,ICS,inactive
same,Potency,JCK,inactive
same,Potency,N140,inactive
same,Potency,P93_24,inactive
same,Potency,P94_40,inactive
same,Potency,PAD,inactive
same,Potency,PC15,inactive
same,Potency,PC26,inactive
same,Potency,PC49,inactive
same,Potency,SC27B,inactive
same,Potency,TAB109,inactive
same,Potency,TAB113,inactive
same,Potency,TAB165,inactive
same,Potency,W2,inactive
same,max response,KB-3-1,3.6%
CC1=C(C(=O)OC(C)C)C(c2cccc([N+](=O)[O-])c2)C(C(=O)OC2CN(C(c3ccccc3)c3ccccc3)C2)=C(N)N1 (stereo not drawn),Potency,GB4,6.01 µM (active)
same,Potency,HB3,11.2 µM (active)
same,Potency,ICS,4.47 µM (active)
same,Potency,N140,7.94 µM (active)
same,Potency,P93_24,6.31 µM (active)
same,Potency,P94_40,8.91 µM (active)
same,Potency,PAD,10 µM (active)
same,Potency,PC15,4.47 µM (active)
same,Potency,PC26,7.57 µM (active)
same,Potency,SC27B,10 µM (active)
same,Potency,TAB109,6.31 µM (active)
same,Potency,TAB113,7.08 µM (active)
same,Potency,TAB165,5.01 µM (active)
same,Potency,W2,5.36 µM (active)
same,Potency,KB-3-1,18.4 µM (active)
CNCCC=C1c2ccccc2CCc2ccccc21,Potency,GB4,8.49 µM (active)
same,Potency,HB3,inactive
same,Potency,ICS,11.2 µM (active)
same,Potency,N140,7.08 µM (active)
same,Potency,W2,1.51 µM (active)
same,max response,KB-3-1,-9.12%
COc1cc2c(cc1OC)C(=O)C(CC1CCN(Cc3ccccc3)CC1)C2 (stereo not drawn),Potency,HB3,inactive
same,Potency,JCK,inactive
same,Potency,N140,inactive
same,Potency,P93_24,inactive
same,Potency,P94_40,inactive
same,Potency,PAD,inactive
same,Potency,PC15,inactive
same,Potency,PC26,inactive
same,Potency,PC49,inactive
same,Potency,SC27B,inactive
same,Potency,TAB109,inactive
same,Potency,TAB113,inactive
same,max response,KB-3-1,1.75%
CCCSS/C(CCO)=C(\C)N(C=O)Cc1cnc(C)nc1N,max response,KB-3-1,33.8%
CC/C(=C(/CC)c1ccc(O)cc1)c1ccc(O)cc1,Potency,HB3,inactive
same,Potency,JCK,inactive
same,Potency,N140,inactive
same,Potency,P93_24,inactive
same,Potency,PAD,inactive
same,Potency,PC26,inactive
same,Potency,PC49,inactive
same,Potency,TAB109,inactive
same,max response,KB-3-1,-22.7%
COc1ccc(/C=C/C(=O)c2ccc(OC)cc2OC)cc1,Potency,GB4,7.57 µM (active)
same,Potency,HB3,10 µM (active)
same,Potency,ICS,12.6 µM (active)
same,Potency,JCK,8.91 µM (active)
same,Potency,N140,11.2 µM (active)
same,Potency,P93_24,8.91 µM (active)
same,Potency,P94_40,10 µM (active)
same,Potency,PAD,10 µM (active)
same,Potency,PC15,7.08 µM (active)
same,Potency,PC26,7.57 µM (active)
same,Potency,PC49,5.62 µM (active)
same,Potency,SC27B,10 µM (active)
same,Potency,TAB109,7.08 µM (active)
same,Potency,TAB113,8.91 µM (active)
same,Potency,TAB165,4.47 µM (active)
same,Potency,W2,4.26 µM (active)
same,max response,HaCat,-62.6%
CCC(NC(C)C)C(O)c1ccc(O)c(O)c1 (stereo not drawn),max response,KB-3-1,-9.53%
O=C1CCC(c2ccc(-n3ccnc3)cc2)=NN1,Potency,GB4,inactive
same,Potency,HB3,inactive
same,Potency,ICS,inactive
same,Potency,JCK,inactive
same,Potency,N140,inactive
same,Potency,P93_24,inactive
same,Potency,P94_40,inactive
same,Potency,PAD,inactive
same,Potency,PC15,inactive
same,Potency,PC26,inactive
same,Potency,PC49,inactive
same,Potency,SC27B,inactive
same,Potency,TAB109,inactive
same,Potency,TAB113,inactive
same,Potency,TAB165,inactive
same,Potency,W2,inactive
same,max response,KB-3-1,11.9%
Oc1ccc(Cl)cc1Sc1cc(Cl)ccc1O,Potency,HB3,inactive
same,Potency,ICS,8.91 µM (active)
same,Potency,JCK,inactive
same,Potency,N140,inactive
same,Potency,P93_24,inactive
same,Potency,P94_40,inactive
same,Potency,PAD,inactive
same,Potency,PC15,inactive
same,Potency,PC26,inactive
same,Potency,PC49,inactive
same,Potency,TAB109,inactive
same,max response,HaCat,2%
CC1(C)CCC(NC(=O)[C@@H](N)CCC(=O)O)CC1,Potency,GB4,inactive
same,Potency,HB3,inactive
same,Potency,ICS,inactive
same,Potency,JCK,inactive
same,Potency,N140,inactive
same,Potency,P93_24,inactive
same,Potency,P94_40,inactive
same,Potency,PAD,inactive
same,Potency,PC15,inactive
same,Potency,PC49,inactive
same,Potency,SC27B,inactive
same,Potency,TAB109,inactive
same,Potency,TAB113,inactive
same,Potency,TAB165,inactive
same,Potency,W2,inactive
same,max response,KB-3-1,5%
